TTR transcr act: TTR transcription activation, primary screen. SH-SY5Y TTR promoter Gaussia luciferase, luminescence; 100% = recombinant luciferase protein wells. 92,000 compounds, 1.3% hits. activation, % at 16.7 µM. AID 1117267;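 active = activation above the mean of all tested compounds plus 3 SD, cut at about 9.5% in these data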;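 also: cells exposed to compounds for one day before reading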
TTR inh HuH7: decreases TTR transcription in HuH7 cells in activator counter-screen; shares compounds with TTR transcr act; HuH7 TTR promoter-Gaussia luciferase reporter, luminescence; inhibition, % at 16.7 µM; 1,100 compounds, 4% hits; AID 1117279;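 active = average inhibition above the solvent-only control wells' mean plus 3 SD, cut at about 15% in these data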;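 also: inhibitors lower well luminescence so higher value means more inhibition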
TTR up confirm: confirmation of human transthyretin transcription activators; 1,100 tested, under 10 active; SHSY5Y TTR promoter Gaussia luciferase, luminescence; 100% = purified Lucia enzyme wells, no cells; shares compounds with TTR transcr act; activation, % at 16.7 µM; AID 1117280;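 active = mean activation above a set limit taken from the earlier primary screen, cut at about 11% in these data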
Large screens that a line does not name were inactive (follow-up assays come after a bar, where shown). Only a selection was taken, and hits are over-represented in it overall.

Cc1cc(C)c(C)c(OCC(=O)O/N=C(\N)c2ccncc2)c1	none
CC(C)(CNC(=S)NCCc1ccccc1)CNC(=S)NCCc1ccccc1	none
COCc1cccc(C2=CC(=O)C[C@H](c3ccc(F)cc3)C2)c1	none
Cc1c(N(C)C(=O)C23CC4CC(CC(C4)C2)C3)c(=O)n(-c2ccccc2)n1C	none
O=C(/C=C/C(=O)NCc1cccs1)NCc1cccs1	none
O=c1c2ccccc2oc2ccc(NCCCn3ccnc3)cc12	none
COc1ccccc1C1=NOC(Cn2c(NCC3CCCO3)nc3c2c(=O)n(C)c(=O)n3C)C1 (stereo not given)	none
O=C(Nc1ccccc1)NC1CCCCCCC1	none
c1ccc(-c2cc(-c3ccncc3)nc3ccc4ccccc4c23)cc1	TTR transcr act 11 | TTR inh HuH7 inactive | TTR up confirm inactive
CC(C)(C)C(=O)Nc1ccc(-c2cnco2)cc1	none
COC(=O)c1cc(OC)c(OC)cc1NC(=O)C(C)c1ccc([N+](=O)[O-])cc1 (stereo not given)	none
COC(=O)c1ccc2nc(C3CCCCC3)c(Cc3ccccc3)n2c1	TTR transcr act 14 | TTR inh HuH7 inactive | TTR up confirm inactive
CCCC(=O)OCC(=O)Nc1ccccc1C#N	none
C#CCOCCOCCOCCNc1nc(N2CCN(C(=O)[C@H](CC(N)=O)n3cc([C@@H](N)CC(N)=O)nn3)CC2)nc(N2CCN(C(=O)[C@H](CC(N)=O)n3cc([C@@H](N)CC(N)=O)nn3)CC2)n1	TTR transcr act 14 | TTR inh HuH7 inactive | TTR up confirm inactive
C[C@@H]1COc2cc(Br)ccc2S(=O)(=O)N1Cc1cn(CCC2OCCO2)nn1	none
CCN(C(=O)c1ccc(S(=O)(=O)N(C)C)cc1)C(C)C(=O)Nc1ccc(C)cc1 (stereo not given)	none
CCOC(=O)C1(C)CCCCN1C(=O)c1ccc(F)c(C)c1 (stereo not given)	none
O=c1[nH]nc(Cc2ccc(Cl)cc2Cl)c2ccccc12	none
CCN=C1SC(C(=O)Nc2cccc(C)c2)CC(=O)N1CC (stereo not given)	none
CN1C(=O)[C@H]2[C@@H](c3ccccc3)N[C@]3(CCCN(Cc4ccco4)C3=O)[C@H]2C1=O	TTR transcr act 10 | TTR inh HuH7 inactive | TTR up confirm inactive
O=C(Cc1ccc(F)cc1)NC1CCSC1=O (stereo not given)	none
CCn1c(SCC(=O)N/N=C/c2ccccc2OCC(=O)O)nnc1-c1ccc(C)cc1	none
COc1ccc(S(=O)(=O)N(C)c2ccc(C(=O)NCc3ccccn3)cc2)cc1OC	none
O=C1CCC(=O)N1c1ccccc1	none
COc1ccc(-c2ccc(C(=O)NCc3ccc(N4CCN(C)CC4)cc3)c3occc23)c(C)c1	none
CCCCCCCCCCCCCCC(O)C[N+](C)(CCO)CCO (stereo not given)	none
Cc1cccc(C(=O)N(Cc2nc3ccccc3c(=O)[nH]2)C2CCCC2)c1	none
CC1(C)OCC(CNC(=O)c2[nH]c(C(F)(F)F)nc2-c2ccccc2)O1 (stereo not given)	none
O=C(O)c1ccccc1C(=O)c1ccc2c(c1)N(Cc1ccc(Cl)c(Cl)c1)C(=O)CO2	none
COc1ccccc1N1CCN(C(=O)C(CC(C)C)NC(=O)C2CCCCC2)CC1 (stereo not given)	TTR transcr act 21 | TTR inh HuH7 inactive | TTR up confirm inactive
COC(=O)C(CSCc1ccccc1)NC(=O)CCNC(=O)OCc1ccccc1 (stereo not given)	TTR transcr act 14 | TTR inh HuH7 inactive | TTR up confirm inactive
COc1ccc(Oc2ccc(N/C=C3\CCCC3=O)cc2)cc1	none
Cc1cc(C(=O)NCC(=O)OCC(=O)NCCc2ccccc2)ccc1[N+](=O)[O-]	none
O=S(=O)(c1ccccc1)N1CC2CC(Br)C(Br)CC21 (stereo not given)	none
CC(C)NC(=O)N(C)C[C@H]1Oc2ccc(NC(=O)Cn3cnnn3)cc2C(=O)N([C@H](C)CO)C[C@@H]1C	none
CC(=O)c1ccc(OCC(O)CNCc2ccc3c(c2)OCO3)cc1 (stereo not given)	none
Cc1cccc(NS(=O)(=O)c2ccc3c(c2)NC(=O)CC(=O)N3)c1	TTR transcr act 13 | TTR inh HuH7 inactive | TTR up confirm inactive
COC(=O)[C@]12C[C@H](CC(=O)N3CCCCC3)C(=O)N(Cc3ccc(Cl)cc3Cl)C1=C[C@H](COCc1ccccc1)O[C@@H]2C	none
Fc1ccc(Cn2cc(C(=S)N3CCOCC3)c3ccccc32)cc1	none
CCOc1ccc(Cn2c(=O)oc3ccccc32)cc1	none
O=C(c1ccoc1)N1CCN(c2cc(-c3ccco3)nc3cc(-c4ccco4)nn23)CC1	none
O=[n+]1c2c(n([O-])c3c1CCCC3)CCCC2	none
O=C(Nc1ccc(F)cc1)OCCN1CCCC12CCC(c1ccccc1)CC2 (stereo not given)	none
O=C(c1ccc(Cl)c(Cl)c1)N1CCC(=O)N([C@H](COCc2ccc(Cl)cc2)Cc2ccccc2)CC1	none
O=C(OCc1cn(Cc2cccc(F)c2)nn1)N1CCCCC1	none
CCn1c(NCc2ccc3c(c2)OCO3)nc2ccccc21	none
Cc1ccc(-c2nn(-c3ccccc3)cc2NC(=O)c2ccccc2)cc1	TTR transcr act 13 | TTR inh HuH7 inactive | TTR up confirm inactive
Cc1[nH]c2ccccc2c1C(=O)CSc1nc2ncc(Cl)cc2[nH]1	none
Cc1cc([N+](=O)[O-])nn1CCCC(=O)Nc1cc(Cl)ccc1Cl	TTR transcr act 14.4 | TTR inh HuH7 inactive | TTR up confirm inactive
OCC1(CO)COC(CCc2ccccc2)=N1	none
NC(=O)c1nsc(C(=O)N(Cc2cccnc2)C(C(=O)NC2CCCC2)c2ccc(F)cc2)c1N (stereo not given)	none
CCCC1CCC2(CC1)CCC2OC(=S)Nc1ccc(Br)cc1 (stereo not given)	none
Cc1nn(C(C)C(=O)NCCCN(Cc2ccccc2)C(C)C)c(=O)c2c1sc1ccccc12 (stereo not given)	TTR transcr act 10 | TTR inh HuH7 inactive | TTR up confirm inactive
C/C(=N\NC(=S)Nc1cc(S(=O)(=O)N2CCOCC2)ccc1Cl)c1ccccc1F	none
COc1ccc(OC)c(N/C=C2/CCCCC2=O)c1	TTR transcr act 11 | TTR inh HuH7 inactive | TTR up confirm inactive
CC1C(C#N)=C(N)OC2=C1C(=O)CC(c1ccccc1)C2 (stereo not given)	TTR transcr act 15 | TTR inh HuH7 inactive | TTR up confirm inactive
COc1cc(/C=C2/C(=N)N3OC(C)=CC3=NC2=O)ccc1OCCOc1ccc(C)cc1	none
CCn1cc(CNC(=O)CC2C(=O)NCCN2CC(c2ccccc2)c2ccccc2)cn1 (stereo not given)	none
CCC(C)[C@H](NC(=O)OC(C)(C)C)C(=O)N[C@@H](Cc1ccccc1)C(=O)OC (stereo not given in full)	none
CC(=O)c1c(C)oc2ccc(N(C(C)=O)S(=O)(=O)c3cccc4cccnc34)cc12	none
Cc1ccc(NC(=O)c2ncn(CCCNCCCN3CCCC3=O)n2)cc1C	none
O=C(COC(=O)c1cc[n+]([O-])cc1)Nc1ccccc1Sc1ccccc1	none
COc1ccc(OC)c(NC(=O)CSc2ccc(-c3ccco3)nn2)c1	none

Assay outcomes (PubChem)
